Giardia killer: Small Molecules that selectively kill Giardia lamblia: qHTS; Giardia lamblia trophozoite viability; activity change, % at 7.66 µM, hits read low; 340,000 compounds, 0.15% hits; AID 540267, 2011; in the data active = activity change below about -80%; inconclusive = between about -30% and that limit;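 note: parasites exposed to compound for two days anaerobically before the ATP read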
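Trophozoite viability was measured as ATP-dependent luminescence, read 15-30 min after reagent addition. Before that, parasites at 100 cells/well were exposed to compounds for 48 h, anaerobically, at 37 deg C.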
ELG1 DNA repair: qHTS screen for small molecules that inhibit ELG1-dependent DNA repair in human embryonic kidney (HEK293T) cells expressing luciferase-tagged ELG1 | AID 504467, 2011 | Potency, µM (titrated, usually from 46.1 µM), most hits filed as inhibitors | HEK293T ELG1-luciferase reporter, luminescence, 16 h; DNA damage induced by 5-fluorouridine | 330,000 compounds, 2.3% hits; note: nearly all actives have a fitted effect of over 55% in size
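In this reporter screen, reduction of luminescence relative to DMSO vehicle indicated activity. Compounds and 5-fluorouridine were added together to 2,000 cells per well, incubated for 16 hr at 37 °C, then developed with ONE-Glo.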
p53 reactivation: qHTS assay for re-activators of p53 using a Luc reporter | H1299 p53-A138V BP100-luciferase reporter, luminescence, 24 h | AID 504706, 2011 | 320,000 compounds, 0.063% hits | Potency, µM (titrated, usually from 92.2 µM), hits mostly activators; note: nearly all actives have a fitted effect of over 45% in size
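p53-null H1299 cells stably carrying temperature-sensitive p53-A138V and a BP100-luciferase reporter were pinned with compounds (4-point, 1:5 series) and held 24 hrs at 37 deg C. Luminescence was read 10 min after detection reagent.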
RORg inh: qHTS for inhibitors of ROR gamma transcriptional activity. Potency, µM (top dose mostly 53.6 µM), hits mostly inhibitors. Nuclear receptor ROR-gamma (Mus musculus), P51450. 310,000 compounds, 5.4% hits. Drosophila S2 Gal4-RORgamma UAS-luciferase reporter, 20 h; note: nearly all actives have a fitted effect of over 60% in size
Target sequence (P51450 whole entry, looked up, the tested form may be a part): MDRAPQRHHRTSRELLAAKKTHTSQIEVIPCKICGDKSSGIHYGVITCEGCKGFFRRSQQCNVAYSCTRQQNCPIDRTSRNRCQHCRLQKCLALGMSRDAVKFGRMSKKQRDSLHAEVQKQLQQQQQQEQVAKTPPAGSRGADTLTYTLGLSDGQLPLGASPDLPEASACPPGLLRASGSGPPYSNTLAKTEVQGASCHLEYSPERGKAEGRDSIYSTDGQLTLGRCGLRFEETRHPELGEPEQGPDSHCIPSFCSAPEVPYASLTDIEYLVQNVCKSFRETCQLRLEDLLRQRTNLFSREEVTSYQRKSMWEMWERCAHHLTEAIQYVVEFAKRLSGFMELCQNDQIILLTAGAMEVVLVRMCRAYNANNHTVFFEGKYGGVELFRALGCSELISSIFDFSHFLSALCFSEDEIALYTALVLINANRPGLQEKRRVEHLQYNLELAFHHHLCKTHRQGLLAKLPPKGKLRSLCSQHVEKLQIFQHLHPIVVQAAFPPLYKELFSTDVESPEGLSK
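A Gal4/UAS one-hybrid system in insect cells: metallothionein-promoter Gal4–ROR gamma fusion plus Photinus luciferase reporter. Copper sulfate 700 uM final, 20 hr ambient incubation, luminescent detection after 10 min with reagent.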
Gal4-VP16 FLuc: VP16 counterscreen qHTS for inhibitors of ROR gamma transcriptional activity. Drosophila S2 Gal4-VP16 UAS-luciferase, luminescence, 20 h. Potency, µM (series often up to 53.6 µM), most hits filed as inhibitors. 310,000 compounds, 3.5% hits. AID 2546, 2010;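 note: Gal4-VP16 expression switched on by copper sulfate through the metallothionein promoter; nearly all actives have a fitted effect of over 50% in size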
BRCA1 expr act: qHTS Assay to Identify Small Molecule Activators of BRCA1 Expression. MCF7-BRCA1-FFLuc reporter, luminescence, 48 h; response scale: scaled: vehicle 0%, 10 µM genistein 100%. Potency, µM (doses to about 46.1 µM), actives largely listed as activators. 380,000 compounds, 1.1% hits; note: nearly all actives have a fitted effect of over 80% in size
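MCF7-BRCA1-FFLuc, 2000 cells/well; 2 h attach, 37 °C/5% CO2; compound 48 h; luciferase substrate 15 min; luminescence end-point. Norm. to genistein 10 microM max activation and DMSO; concentration-response curves fitted.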
Of the large screens only hits and unclear results are named; the others gave an inactive call. The list is not random: actives were taken first. Their share in the collection is about 7.6%. Unless noted, calls come from the whole dose curve; as a rule, active = well fitted curve in the direction sought with a large enough effect; inconclusive = small, poorly fitted or top-dose-only effect, or another doubt; inactive = no such curve, though single readings can be large; an effect the other way counts as inactive or inconclusive.

COCCNC(=S)NCc1ccc2[nH]c3c(c2c1)CCCC3	RORg inh 20µM
COc1cc(CNC(=O)c2ccc(Cn3nc(C)c(Cl)c3C)o2)cc(OC)c1	ELG1 DNA repair 18µM
COc1ccc(Cl)cc1NC(=O)CNCc1cccs1	none
N#CC(C#N)=C(Nc1ccc(F)cc1)SCc1cccc(F)c1	ELG1 DNA repair inconclusive, RORg inh inconclusive, Gal4-VP16 FLuc 14.1µM
O=C(CN1CCOCC1)N/N=C/c1c(O)ccc2ccccc12	ELG1 DNA repair inconclusive, RORg inh inconclusive, Gal4-VP16 FLuc 1.4µM
O=C(NCc1ccc(F)cc1)C1CCCN(S(=O)(=O)c2ccc(-n3cnnn3)cc2)C1 (centres undefined)	none
CC(=O)Nc1cccc(NC(=O)c2ccc3c(c2)CCN3S(=O)(=O)c2ccccc2)c1	none
COCc1cc(C)nc(OCC(=O)N/N=C/c2ccc(O)cc2O)c1C#N	ELG1 DNA repair inconclusive
CCN(CC)C(=O)CSc1nc2ccsc2c(=O)n1CCCC(=O)NCCc1ccc(S(N)(=O)=O)cc1	none
CSc1nc(-c2ccccc2)nc(N2CCCC2)c1C(C)=O	none (no result: ELG1 DNA repair, p53 reactivation)
C(=N\Nc1nc2ccccc2s1)/c1cccs1	ELG1 DNA repair inconclusive, p53 reactivation inconclusive, RORg inh 1.3µM, Gal4-VP16 FLuc 3.2µM
COC(=O)c1sccc1NC(=S)Nc1cc(OC)ccc1OC	RORg inh 11.2µM, Gal4-VP16 FLuc inconclusive
COc1ccc(N=C2SCC(=O)N2Cc2ccccc2)cc1	ELG1 DNA repair inconclusive
CCN(CC(=O)NCc1cccs1)C(=O)/C=C/c1cc(Br)ccc1OC(F)F	ELG1 DNA repair inconclusive (no result: RORg inh, Gal4-VP16 FLuc)
CC(Oc1ccc(Cl)cc1)C(=O)Nc1nccs1 (centres undefined)	RORg inh 14.1µM
Cc1ccccc1CSCc1nc(N)nc(Nc2ccccc2C)n1	ELG1 DNA repair inconclusive, BRCA1 expr act 11.2µM
CCc1cccc(CC)c1NC(=S)NCCc1c(C)[nH]c2ccccc12	ELG1 DNA repair inconclusive, RORg inh inconclusive, Gal4-VP16 FLuc 7.08µM
COc1ccc(C(=O)Nc2ccc(-c3ccc(C)o3)cc2)cc1S(=O)(=O)N1CCOCC1	ELG1 DNA repair 14.6µM, RORg inh inconclusive, Gal4-VP16 FLuc inconclusive
CCOc1ccc(-c2csc(/C(C#N)=C\c3ccc(O)c([N+](=O)[O-])c3)n2)cc1	ELG1 DNA repair 13µM, Gal4-VP16 FLuc inconclusive
COc1ccc(OC)c(NC(=O)CCCN2C(=S)NC(C)(C)CC2C)c1 (centres undefined)	RORg inh 11µM, Gal4-VP16 FLuc 18µM
Cc1nc2ccccc2n1CC(=O)NCc1ccccc1	Gal4-VP16 FLuc 6.3µM
COc1ccc(N2CCN(C(=O)c3ccc4c(c3)NC(=O)C(CSCc3c(F)cccc3Cl)N4)CC2)cc1 (centres undefined)	none (no result: Giardia killer, BRCA1 expr act)
N/C(Cc1ccc([N+](=O)[O-])cc1)=N\OC(=O)c1ccccc1Br	RORg inh inconclusive, Gal4-VP16 FLuc 11µM
COc1ccc(/C=N/NC(=O)CN(C)S(=O)(=O)c2ccc(NC(C)=O)cc2)cc1	none
N#C/C(=C\c1c(Cl)cccc1Cl)c1nn(-c2ccccc2)c(-n2cccc2)c1C#N	ELG1 DNA repair inconclusive
CCOC(=O)N/N=C/c1c(C)nn(-c2ccccc2Cl)c1Cl	ELG1 DNA repair inconclusive, p53 reactivation inconclusive, RORg inh inconclusive, Gal4-VP16 FLuc inconclusive
COC(=O)Cc1c(C)c2ccc(OCC(=O)N3CCCC3)c(C)c2oc1=O	none
Clc1ccc2ncnc(NCc3ccc4c(c3)OCO4)c2c1	RORg inh inconclusive, Gal4-VP16 FLuc 7.9µM (no result: Giardia killer, ELG1 DNA repair, p53 reactivation, BRCA1 expr act)
Cn1cc(S(=O)(=O)N2CCCC2)cc1C(=O)O	none (no result: RORg inh, Gal4-VP16 FLuc)
Nc1[nH]c(N=NC(=O)c2ccc(F)cc2)c2ccccc12	ELG1 DNA repair inconclusive, p53 reactivation inconclusive, RORg inh 3.55µM, Gal4-VP16 FLuc 14.1µM
CCOC(=O)C(C)/C(C)=N/NC(N)=S (centres undefined)	RORg inh 0.71µM, Gal4-VP16 FLuc 1.3µM
COc1ccccc1CNC(=O)COC(=O)CC1CC2CCC1C2 (centres undefined)	none (no result: RORg inh, Gal4-VP16 FLuc)
O=C(COc1ccc(C(=O)c2ccc(F)cc2)cc1)Nc1cccc(S(=O)(=O)N2CCOCC2)c1	ELG1 DNA repair 23.1µM (no result: RORg inh, Gal4-VP16 FLuc)
CC(=O)Nc1ccc(NS(=O)(=O)c2ccc(-c3cnc(C4CC4)o3)cc2)cc1	none
CCOC(=O)c1cnc2cc(-c3ccc(C)cc3)nn2c1-c1ccccc1	none
CC1(C)OC(=O)C(=NNc2ccc(Br)cc2)C(=O)O1	ELG1 DNA repair inconclusive, RORg inh inconclusive
O=C(c1ccco1)N1CCN(C(=O)c2cnn3c(C(F)(F)F)cc(-c4cccs4)nc23)CC1	ELG1 DNA repair 5.8µM
CCCCOc1ccc(S(=O)(=O)Nc2cccnc2)cc1	Gal4-VP16 FLuc 11µM
COc1ccc(C(C)=O)cc1COc1ccc(F)cc1	none
COc1ccccc1C(=O)COC(=O)CNC(=O)c1ccc(Br)o1	none (no result: RORg inh, Gal4-VP16 FLuc)
O=[N+]([O-])c1cccc(/C=C/c2ccccn2)c1	ELG1 DNA repair inconclusive, RORg inh inconclusive
COc1cccc2ccc(/C=C/c3ccc4c(c3)OCO4)nc12	BRCA1 expr act 3.5µM (no result: ELG1 DNA repair, p53 reactivation, RORg inh, Gal4-VP16 FLuc)
O=C1C=CC(=O)N1c1ccccc1N1C(=O)C=CC1=O	none (no result: ELG1 DNA repair, p53 reactivation, RORg inh, Gal4-VP16 FLuc)
CCN1CCN(C(=S)Nc2sc(C)c(-c3ccccc3)c2C(=O)OC)CC1	ELG1 DNA repair 16µM, RORg inh inconclusive
CCCC(=O)NC(=S)Nc1cccc(C(C)=O)c1	RORg inh 10µM, Gal4-VP16 FLuc inconclusive
CN(C)/C=C(\C#N)C(=O)N/N=C(\CC(=O)C(F)(F)F)c1ccco1	RORg inh 4.47µM
COC(=O)C1=C(C)NC(C)=C(C(=O)OCC2CCCO2)C1c1cccc(Cl)c1 (centres undefined)	none
Cc1cccc(Cn2c(C)nc3c(N)c(C)c(C)cc32)c1	ELG1 DNA repair inconclusive, RORg inh 13µM, Gal4-VP16 FLuc inconclusive

Screening data (PubChem)
